Compound activity deposited in PubChem BioAssay by National Center for Advancing Translational Sciences (NCATS).
RORgamma inh – ROR gamma (mouse) transcription inhibition. P51450. Drosophila S2 Gal4-RORgamma UAS-luciferase reporter, 20 h. Potency, µM (highest dose often 53.6 µM), inactives show at the highest dose activity change, negative = inhibition, usual class: inhibitors. 5.4% of 310,000 active. AID 2551; note: nearly all actives have a fitted effect of over 60% in size
Target sequence (P51450 whole entry, looked up, the tested form may be a part): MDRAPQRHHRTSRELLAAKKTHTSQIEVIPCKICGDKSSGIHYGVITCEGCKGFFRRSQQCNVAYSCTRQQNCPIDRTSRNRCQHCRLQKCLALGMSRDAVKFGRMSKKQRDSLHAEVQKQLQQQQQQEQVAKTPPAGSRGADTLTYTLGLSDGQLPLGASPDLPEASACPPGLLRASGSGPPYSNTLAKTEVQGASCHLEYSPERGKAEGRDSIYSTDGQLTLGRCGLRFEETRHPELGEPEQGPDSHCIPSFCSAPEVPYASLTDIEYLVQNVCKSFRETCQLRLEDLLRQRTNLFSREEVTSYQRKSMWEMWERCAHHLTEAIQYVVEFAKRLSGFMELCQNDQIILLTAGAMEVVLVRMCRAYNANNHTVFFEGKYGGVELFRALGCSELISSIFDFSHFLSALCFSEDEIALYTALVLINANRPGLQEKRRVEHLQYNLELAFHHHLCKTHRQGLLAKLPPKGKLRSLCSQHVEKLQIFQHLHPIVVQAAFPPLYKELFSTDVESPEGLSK
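ROR gamma transcriptional activity was tracked as Gal4-UAS luciferase output in stably transfected Drosophila Schneider cells, with compound added 1 hr before 700 uM copper sulfate induction and a 20 hr ambient-temperature incubation.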
VP16 counter – counter-screen for ROR gamma inhibitors: Gal4-VP16 reporter. Drosophila S2 Gal4-VP16 UAS-luciferase, luminescence, 20 h. Potency, µM (doses to about 53.6 µM), inactives show at the top dose activity, negative = inhibition, usual class: inhibitors. 3.5% of 310,000 active. AID 2546;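 note: Gal4-VP16 expression switched on by copper sulfate through the metallothionein promoter; nearly all actives have a fitted effect of over 50% in size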
Luc counter – blocks Kinase-Glo luciferase, a counter-screen artifact. 0.28% of 200,000 active. AID 1379. Kinase-Glo luciferase, ATP luminescence, 8 min. Potency, µM (titrated, usually from 38.3 µM), inactives show at the highest dose activity change, negative = inhibition, usual class: inhibitors; note: nearly all actives have a fitted effect of over 60% in size
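Compounds were added to a substrate mix at pH 7.2 (50 mM imidazole, 10 uM ATP, within the enzyme's linear range), followed by Kinase-Glo detection reagent; luminescence was measured after 8 minutes at ambient temperature.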
The depositor's hits bear a star; ? = inconclusive; . = not tested or not shown; [ ] = dose if it differs, or a comment. A selection: hits, their analogues and other compounds. The true share with any hit is near 6.4%. Calls come from the whole dose curve; as a rule, active = well fitted curve in the direction sought with a large enough effect; inconclusive = small, poorly fitted or top-dose-only effect, or another doubt; inactive = no such curve, though single readings can be large; an effect the other way counts as inactive or inconclusive. % is set by controls: 0 for no effect and ±100 for the full control effect; potency is the fitted concentration of half-maximal effect.

SMILES	RORgamma inh	VP16 counter	Luc counter
COc1ccc(C2C=C(c3ccc(F)cc3)NC(=S)N2)cc1OC (stereo not drawn)	8.9µM*	?	3%
O=C(N/N=C/c1ccc(-c2ccccc2)o1)c1ccccc1O	?	0.63µM*	.
C=CCn1c(C(CCCC)CC(O)COCC(C)C)n[nH]c1=S (stereo not drawn)	10µM*	?	3%
COc1cccc(NC(=O)NCc2c(-c3ccccc3)noc2C)c1	44%	4%	.
O=C(COc1ccc(C(=O)O)cc1)Nc1cccc(C(F)(F)F)c1	?	-1%	4%
Brc1csc2ncccc12	-3%	-7%	.
CN(C)c1nc(Nc2ccc(F)cc2)nc(Oc2ccc(F)cc2)n1	57%	-13%	.
O=C(NCCS(=O)(=O)N1CCN(c2ccccc2F)CC1)c1cccc(Br)c1	-1%	3%	.
S=c1nc(-c2ccccc2)n(CCCN2CCOCC2)c2c1CCCC2	?	-6%	-3%
CC1CCCN(S(=O)(=O)c2ccc(C(=O)Nc3nnc(-c4ccco4)o3)cc2)C1 (stereo not drawn)	1.1µM*	0.5µM*	.
COC(=O)c1ccc(NC(=S)N2CCN(Cc3ccccc3)CC2)cc1	3%	?	1%
N#Cc1ccccc1NC(=O)CSc1cn[nH]n1	7%	0%	.
COc1ccc(C(=O)N/N=C/c2sc(N3CCOCC3)nc2-c2ccccc2)cc1OC	2.8µM*	7%	-2%
COc1nc(N/N=C/c2cc3c(cc2Br)OCO3)nc(N2CCOCC2)n1	12%	-12%	.
O=C1CC(Sc2nnc(-c3ccccc3O)o2)C(=O)N1c1ccccc1 (stereo not drawn)	?	?	1%
COc1ccccc1C(=O)NNC(=O)C(=O)NC1CCCCC1	?	-4%	.
N#C/C(=C/c1ccc(N2CCCCC2)o1)c1cccc(F)c1	7.1µM*	10µM*	-5%
Cc1nc(SC2CC(=O)N(c3ccccc3)C2=O)n[nH]1 (stereo not drawn)	4.5µM*	4.5µM*	3%
Cc1cccc(N2CCN(C(=O)CCCn3c(=S)[nH]c4cc5c(cc4c3=O)OCO5)CC2)c1C	3.2µM*	4.5µM*	-8%
CC(C)[C@H](NC(=O)[C@H](CC(=O)O)NC(=O)CNC(=O)[C@@H](N)CCCN=C(N)N)C(=O)O	5%	5%	.
N#Cc1ccsc1NC(=O)CSc1ncn[nH]1	22%	7%	1%
COc1ccc(C(=O)CNc2ccccc2Br)cc1	1.8µM*	?	.
COc1ccc(NC(=S)N(CCc2c(C)[nH]c3ccc(C)cc23)Cc2ccco2)cc1	?	-15%	2%
COc1ccc(C)cc1NC(=O)CN1CCN(c2ccccc2F)CC1	0%	1%	5%
O=C(Cc1cccc2ccccc12)Nc1nnc(-c2cccc([N+](=O)[O-])c2)s1	-17%	2%	-1%
SMILES	RORgamma inh	VP16 counter	Luc counter
O=C(NC1=NCCS1)c1ccc(N2CCCC2=O)cc1	6%	29%	-1%
CCOC(=O)c1cc(S(=O)(=O)Nc2ccc(OC)cc2OC)cn1C	27%	-8%	.
CCc1cc(C(=O)N/N=C/c2ccc(O)cc2O)c2ccccc2n1	11µM*	?	.
Cc1ccccc1OCCn1cc(C(=O)C(=O)N2CCOCC2)c2ccccc21	31%	-23%	2%
Cc1sc2c(c1C)c(=O)n(-c1cccc(C(F)(F)F)c1)c(=O)n2CC(=O)NCc1ccco1	3%	-2%	-4%
Cc1ccc(C(c2nnnn2C2CCCC2)N2c3ccccc3CC2C)cc1 (stereo not drawn)	?	?	1%
CN1CCN(c2ncc3nc(-c4cccs4)c(=O)n(Cc4ccc(F)cc4)c3n2)CC1	-45%	-7%	.
O=C(NC(=S)NCc1ccc(-c2nc3ccccc3s2)cc1)c1ccco1	7.1µM*	5.6µM*	.
N#C/C(=C\c1c[nH]c2ccccc12)C(=O)c1ccc(O)c(O)c1	.	.	-5%
CCCS(=O)(=O)N1CCN=C1SCc1cccc(C)c1	9%	-7%	0%
Cc1cccc(NC(=S)N(CCN(C)C)Cc2cccs2)c1	11µM*	-1%[10 µM]	9%
CC(C)c1c(C(=O)N/N=C/C=C/c2ccccc2)nnn1-c1nonc1N	4.5µM*	5.6µM*	.
CCC(=O)N/N=C/c1ccc(-c2ccc(Cl)cc2)o1	-44%	27%	0%
CCn1c(SCC(=O)Nc2ncc(C(F)(F)F)cc2Cl)nnc1-c1cccc(C)c1	10µM*	?	1%
CC1CCN(CCCNC(=O)c2ccc(Cn3c(=S)[nH]c4ccc(Br)cc4c3=O)cc2)CC1	-21%	-6%	0%
COCCNC(=O)/C(C#N)=C/c1cccc(/C=C(\C#N)C(=O)NCCOC)c1	13µM*	11µM*	5%
COc1ccc2nc(N)sc2c1	-5%	7%	4%
Cc1ccc(OCc2ccc(C(=O)Nc3nc4ccccc4n3C)o2)c([N+](=O)[O-])c1	5.6µM*	3.2µM*	1%
Cc1oc(-c2ccccc2Cl)nc1CN1CCCC1c1ccc(F)cc1 (stereo not drawn)	11µM*	-11%	2%
CCCC(=O)Nc1sc2c(c1C(=O)Nc1ccccn1)CCCC2	-24%	-9%	0%
CN1CCC(N(C)C(=S)NC(=O)C23CC4CC(CC(C4)C2)C3)CC1	?	?	-3%
O=C(NNC(=O)c1cccc(C(F)(F)F)c1)c1ccncc1	10%	-6%	.
Cc1c(C)c(C)c(C(=O)C2CCN(c3ccc([N+](=O)[O-])cn3)CC2)c(C)c1C	-5%	-9%	.
COCC(=O)N1CCC2(CC1)CN(c1cccc(-c3ccccc3)c1)C2	9%	1%	0%
COc1ccc2nc(NC(=O)CSC3=NCCS3)sc2c1	?	-22%	-3%
SMILES	RORgamma inh	VP16 counter	Luc counter
COc1ccc(N2C(=O)CCC(C(=O)N3CCN(c4ccccn4)CC3)C2c2ccc(F)cc2)cc1 (stereo not drawn)	-6%	-1%	2%
O=C(CSc1nc(-c2ccccc2)c(-c2ccccc2)o1)NCCCO	-1%	6%	.
O=[N+]([O-])c1ccc(CSc2ncnc3ccccc23)cc1	7.9µM*	23%	1%
Cc1[nH]n(-c2ccccc2)c(=O)c1N=Nc1ccc2c(c1)OCCO2	23%	28%	-1%
O=C(NC1CCC(=O)N(CCOc2ccccc2)CC1)OCc1ccccc1 (stereo not drawn)	5%	7%	.
COc1ccc(-c2ccc(SC)nn2)cc1	10µM*	?	4.5µM*
CCC/C=N/NC(=O)CNC(=O)c1ccccc1Cl	-10%	10%	0%
COc1ccccc1CN(Cc1nc2ccccc2c(=O)[nH]1)C(=O)Nc1ccccc1	10µM*	?	1%
CCC1CCCCN1S(=O)(=O)c1ccc(C(=O)Nc2nnc(C3=COCCO3)o2)cc1 (stereo not drawn)	0.89µM*	1µM*	.
CC1CCCN(C(=O)c2ccc3c(=O)n(Cc4ccc5c(c4)OCO5)c(=S)[nH]c3c2)C1 (stereo not drawn)	7.9µM*	?	0%
CCSc1nc2sc3c(c2c(=O)n1CC)CCC3	64%	-3%	.
COC(=O)c1ccc(/C=N/Nc2nc(C)c(C)s2)cc1	-69%	?	.
C=CCSc1nc2sc3c(c2c(=O)n1-c1ccc(C)cc1)CCN(C)C3	-8%	12%	.
